CYP2C19 act: cytochrome P450 2C19 (human) activation; recombinant CYP2C19, luciferin-H EGE luminescence; stronger effect = higher value; 0 = fully inhibited enzyme, 1 = untreated enzyme; 96,000 tested, under 10 active; AID 1025; P33261; activation factor at 5 µM;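 active means activation factor of at least 2 at 5 µM in the primary screen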;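 further: 0 = wells with 2.5 mM tranylcypromine and 1 = vehicle-only wells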
CYP2C19 inh: human CYP2C19 inhibition; P33261; CYP2C19 Supersomes, luciferin-H EGE luminescence, 30 min; inhibition, % at 5 µM; actives 21% (n = 96,000);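 active means CYP2C19 inhibition above a set limit at 5 µM in the primary screen, cut at about 50% in these data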;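 further: plate controls were negative control wells for no effect and 2.5 mM tranylcypromine positive control for full effect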
CYP2C9 activ: increases human cytochrome P450 2C9 activity. recombinant CYP2C9, luciferin-H conversion, luminescence; stronger effect = higher value; factor 1 = untreated enzyme, 0 = blocked. P11712. AID 1024. actives 1.4% (n = 96,000). activation factor at 5 µM;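 active means activation factor of 2 or more for CYP2C9 at a 5 µM dose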;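 further: 0 = sulfaphenazole-blocked wells and 1 = vehicle-only wells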
Target sequence (P11712 whole entry, looked up): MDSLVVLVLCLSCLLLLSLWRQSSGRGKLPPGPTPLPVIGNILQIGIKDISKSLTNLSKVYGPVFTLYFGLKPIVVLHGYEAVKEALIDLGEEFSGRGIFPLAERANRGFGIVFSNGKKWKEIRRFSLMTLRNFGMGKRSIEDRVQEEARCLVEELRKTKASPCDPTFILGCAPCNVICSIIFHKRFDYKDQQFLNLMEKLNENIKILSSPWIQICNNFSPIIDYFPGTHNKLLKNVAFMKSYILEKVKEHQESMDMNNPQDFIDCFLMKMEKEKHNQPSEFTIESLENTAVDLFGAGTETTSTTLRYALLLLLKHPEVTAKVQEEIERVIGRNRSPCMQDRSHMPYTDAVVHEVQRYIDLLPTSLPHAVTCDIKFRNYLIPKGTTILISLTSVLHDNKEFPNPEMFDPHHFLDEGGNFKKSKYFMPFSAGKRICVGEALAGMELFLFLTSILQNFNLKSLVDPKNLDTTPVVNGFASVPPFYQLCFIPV
CYP2C9 inh: human CYP2C9 inhibition. CYP2C9 Supersomes, luciferin-H conversion, luminescence. inhibition, % at 5 µM. AID 777. actives 20% (n = 96,000);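 active means blocking of liver enzyme CYP2C9 beyond about 50% at 5 µM, limit read from the data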
PostGolgi yeast: growth inhibition of a yeast mutant, post-Golgi transport screen | actives 0.9% (n = 98,000) | post-Golgi transport phenotypic cell assay | inhibition, % at 10 µM;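 further: yeast cells grown in 1536-well plates; yeast grown about 18 h at 30C before absorbance read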
PostGolgi ctrl: inhibits growth of the yeast control strain. efflux-deficient yeast background strain, growth absorbance A615, 16 h. inhibition, % at 10 µM. actives 5% (n = 98,000)
An asterisk follows results filed as active. An excerpt weighted towards active compounds, which were near 32% of everything screened. Unless noted, no stated cut-off is given here; in the data, active means inhibition above about 30%; inactive means the rest.

How did O=C1CC(c2ccc3c(c2)OCO3)C2=C(CCCC2=O)N1 (stereo not given) do in these assays?
CYP2C19 act: 0.9; CYP2C19 inh: 14; CYP2C9 activ: 0.5; CYP2C9 inh: 52*; PostGolgi yeast: -2; PostGolgi ctrl: 1

What do the screens show for `Cc1occc1-c1nnc(SCC(=O)N2CCc3ccccc32)o1`?
CYP2C19 act: 0.3; CYP2C19 inh: 74*; CYP2C9 activ: 0.8; CYP2C9 inh: 16; PostGolgi yeast: -3; PostGolgi ctrl: 19

Results for [O-][N+]1=C(c2cccs2)CN(O)C1 ?
CYP2C19 act: 1.1; CYP2C19 inh: -9; CYP2C9 activ: 1.1; CYP2C9 inh: -6; PostGolgi yeast: 2; PostGolgi ctrl: -10

How did COc1cc(OC)c(NC(=O)c2ccco2)cc1Cl do in these assays?
CYP2C19 act: 1; CYP2C19 inh: 4; CYP2C9 activ: 1; CYP2C9 inh: 0; PostGolgi yeast: 18; PostGolgi ctrl: 2

Results for CN(CCNS(=O)(=O)c1ccc2c(c1)oc(=O)n2C)Cc1ccccc1 ?
CYP2C19 act: 0.7; CYP2C19 inh: 26; CYP2C9 activ: 1.2; CYP2C9 inh: -22; PostGolgi yeast: 3; PostGolgi ctrl: -3

How did O=C(O)C1CCCN(C(=O)NCc2ccccc2)C1 (stereo not given) do in these assays?
CYP2C19 act: 1; CYP2C19 inh: -3; CYP2C9 activ: 1; CYP2C9 inh: 3; PostGolgi yeast: -5; PostGolgi ctrl: 5

What do the screens show for `CCSc1nc2c(c(=O)n1CC)SC(C)C2` (stereo not given)?
CYP2C19 act: 0.8; CYP2C19 inh: 19; CYP2C9 activ: 0.8; CYP2C9 inh: 19; PostGolgi yeast: -2; PostGolgi ctrl: -3

How did Cc1cc(=O)oc(C)c1C(=O)NCCNC(=O)c1c(C)cc(=O)oc1C do in these assays?
CYP2C19 act: 1.2; CYP2C19 inh: -16; CYP2C9 activ: 1.2; CYP2C9 inh: -16; PostGolgi yeast: 6; PostGolgi ctrl: 9

What do the screens show for `CCNC(=S)N1CCN(C(c2ccccc2)c2ccccc2)CC1`?
CYP2C19 act: 0.6; CYP2C19 inh: 40; CYP2C9 activ: 0.1; CYP2C9 inh: 91*; PostGolgi yeast: 24; PostGolgi ctrl: 30

Results for COCCn1c(SCC(=O)Nc2cc(C)cc(C)c2)nnc1C(C)C ?
CYP2C19 act: 0.4; CYP2C19 inh: 61*; CYP2C9 activ: 0.8; CYP2C9 inh: 21; PostGolgi yeast: -4; PostGolgi ctrl: 30*

How did COc1ccc(C2CC(=O)c3cnc(N)nc3C2)c(OC)c1 (stereo not given) do in these assays?
CYP2C19 act: 0.8; CYP2C19 inh: 22; CYP2C9 activ: 0.7; CYP2C9 inh: 31; PostGolgi yeast: -3; PostGolgi ctrl: 18

How did CCC(=O)N1CCc2cc(Br)cc(S(=O)(=O)C3(C(=O)OC)CC3)c21 do in these assays?
CYP2C19 act: 1; CYP2C19 inh: 3; CYP2C9 activ: 0.8; CYP2C9 inh: 22; PostGolgi yeast: -4; PostGolgi ctrl: 13

What do the screens show for `Cc1ccccc1CN1C(=O)C2(OCCCO2)c2ccccc21`?
CYP2C19 act: 0.7; CYP2C19 inh: 28; CYP2C9 activ: 2.2*; CYP2C9 inh: -116; PostGolgi yeast: -5; PostGolgi ctrl: 10

Results for COc1ccc(CNCc2ccco2)cc1OCc1ccccc1 ?
CYP2C19 act: 0.4; CYP2C19 inh: 65*; CYP2C9 activ: 1.1; CYP2C9 inh: -5; PostGolgi yeast: -3; PostGolgi ctrl: 2

How did CNc1cc(CSC)nc(SCc2ccc(Cl)cc2Cl)n1 do in these assays?
CYP2C19 act: 1.1; CYP2C19 inh: -6; CYP2C9 activ: 1; CYP2C9 inh: -1; PostGolgi yeast: -10; PostGolgi ctrl: 39*

Results for COc1ccc(CC(=O)N2CCN(C(=O)c3ccco3)CC2)cc1 ?
CYP2C19 act: 0.9; CYP2C19 inh: 7; CYP2C9 activ: 1; CYP2C9 inh: 0; PostGolgi yeast: -4; PostGolgi ctrl: 2

How did Cc1ccccc1OCc1nnc2n1CC(C)S2 (stereo not given) do in these assays?
CYP2C19 act: 0.9; CYP2C19 inh: 6; CYP2C9 activ: 0.9; CYP2C9 inh: 14; PostGolgi yeast: 3; PostGolgi ctrl: 26

What do the screens show for `CCOC(=O)CN1C(=O)C(C)(C)Oc2ccc(C(=O)Nc3ccccc3OC)cc21`?
CYP2C19 act: 0.2; CYP2C19 inh: 82*; CYP2C9 activ: 0.7; CYP2C9 inh: 32; PostGolgi yeast: 15; PostGolgi ctrl: 10

What do the screens show for `CCOC(=O)/C(C#N)=C1/C=CN(c2ccc(C)cc2)C=N1`?
CYP2C19 act: 1; CYP2C19 inh: -1; CYP2C9 activ: 0.7; CYP2C9 inh: 33; PostGolgi yeast: -1; PostGolgi ctrl: 8

How did CC(C)(C)c1ccc(C(=O)CS(=O)(=O)c2ccccc2)cc1 do in these assays?
CYP2C19 act: 0.6; CYP2C19 inh: 44; CYP2C9 activ: 1; CYP2C9 inh: -4; PostGolgi yeast: 4; PostGolgi ctrl: 14

Results for Cc1c(Cl)cccc1NC(=O)CN1CCC(C(O)(c2ccccc2)c2ccccc2)CC1 ?
CYP2C19 act: 1; CYP2C19 inh: 1; CYP2C9 activ: 0.3; CYP2C9 inh: 70*; PostGolgi yeast: -1; PostGolgi ctrl: 13

What do the screens show for `Cc1cccc(N(CC(=O)Nc2ccc(F)cc2)S(C)(=O)=O)c1`?
CYP2C19 act: 0; CYP2C19 inh: 96*; CYP2C9 activ: 0.2; CYP2C9 inh: 82*; PostGolgi yeast: 4; PostGolgi ctrl: 3

What do the screens show for `CN(C(=O)c1cccnc1)c1nc(-c2ccccc2)cs1`?
CYP2C19 act: 0.6; CYP2C19 inh: 37; CYP2C9 activ: 0.8; CYP2C9 inh: 19; PostGolgi yeast: -5; PostGolgi ctrl: 13

Results for Cc1cc(Cl)ccc1OCC(=O)N/N=C1\CCCc2ccccc21 ?
CYP2C19 act: 0.8; CYP2C19 inh: 17; CYP2C9 activ: 0.7; CYP2C9 inh: 30; PostGolgi yeast: -18; PostGolgi ctrl: -4

How did C=CCc1cccc2cc(C(=O)O)c(=O)oc12 do in these assays?
CYP2C19 act: 1; CYP2C19 inh: -3; CYP2C9 activ: 1.1; CYP2C9 inh: -8; PostGolgi yeast: -5; PostGolgi ctrl: -3

Results for CCc1ccc(OCc2ccc(C(=O)NCc3ccccn3)o2)cc1 ?
CYP2C19 act: 0.3; CYP2C19 inh: 71*; CYP2C9 activ: 0.4; CYP2C9 inh: 55*; PostGolgi yeast: -2; PostGolgi ctrl: 5

Results for Cc1ccc(SCCNS(=O)(=O)c2ccc(F)cc2)cc1 ?
CYP2C19 act: 0; CYP2C19 inh: 96*; CYP2C9 activ: 0.1; CYP2C9 inh: 88*; PostGolgi yeast: -4; PostGolgi ctrl: 48*

How did CCOC(=O)c1sc(N(Cc2ccccc2)C(=O)CSc2nnc(C3CC3)n2N)nc1C do in these assays?
CYP2C19 act: 0.4; CYP2C19 inh: 62*; CYP2C9 activ: 0; CYP2C9 inh: 99*; PostGolgi yeast: -6; PostGolgi ctrl: 12

How did O=C(O)C(Oc1ccc2c3c(c(=O)oc2c1)CCC3)c1ccccc1 (stereo not given) do in these assays?
CYP2C19 act: 1.2; CYP2C19 inh: -16; CYP2C9 activ: 1.1; CYP2C9 inh: -11; PostGolgi yeast: 5; PostGolgi ctrl: 5

Results for CN(CC(=O)O/N=C(\N)c1ccccn1)S(=O)(=O)c1ccc(Br)cc1 ?
CYP2C19 act: 0.9; CYP2C19 inh: 6; CYP2C9 activ: 1.2; CYP2C9 inh: -23; PostGolgi yeast: -2; PostGolgi ctrl: 4
